Results: PubChem BioAssay AID504734 (The Scripps Research Institute Molecular Screening Center, 2011)
The campaign covered roughly 340,000 compounds. About 730 (0.21%) were called active. The full list was thinned out, with actives kept by preference. Unmarked numbers belong to inactive results.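 How the source made its calls: active means inhibition above the mean over all tested compounds plus 3 SD (cut at about 21% in these data); inactive means the rest.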

Target: Toll-like receptor 9 (Homo sapiens) + Myeloid differentiation primary response protein MyD88 (Homo sapiens) (UniProt Q9NR96+Q99836)
Assay: disruptors of TLR9 binding to MyD88 – cell-based, CHO, BLA complementation, fluorescence, primary screen (AID 504734);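 further: 0% = DMSO only wells and 100% = clavulanate BLA inhibitor control wells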
Settings: CHO BLA complementation TLR9-MyD88, CCF4 FRET ratio; at 4.98 µM; hits give high values

Sequence of Toll-like receptor 9 (Homo sapiens) + Myeloid differentiation primary response protein MyD88 (Homo sapiens) (Q99836 whole entry, looked up): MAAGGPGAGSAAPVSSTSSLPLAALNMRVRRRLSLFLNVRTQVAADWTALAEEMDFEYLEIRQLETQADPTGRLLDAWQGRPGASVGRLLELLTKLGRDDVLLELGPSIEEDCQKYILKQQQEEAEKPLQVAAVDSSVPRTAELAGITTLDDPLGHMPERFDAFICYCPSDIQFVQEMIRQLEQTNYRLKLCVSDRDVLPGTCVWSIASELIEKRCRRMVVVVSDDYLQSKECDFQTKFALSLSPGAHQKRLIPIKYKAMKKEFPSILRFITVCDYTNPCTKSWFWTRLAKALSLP
Sequence of Toll-like receptor 9 (Homo sapiens) + Myeloid differentiation primary response protein MyD88 (Homo sapiens) (Q9NR96 whole entry, looked up): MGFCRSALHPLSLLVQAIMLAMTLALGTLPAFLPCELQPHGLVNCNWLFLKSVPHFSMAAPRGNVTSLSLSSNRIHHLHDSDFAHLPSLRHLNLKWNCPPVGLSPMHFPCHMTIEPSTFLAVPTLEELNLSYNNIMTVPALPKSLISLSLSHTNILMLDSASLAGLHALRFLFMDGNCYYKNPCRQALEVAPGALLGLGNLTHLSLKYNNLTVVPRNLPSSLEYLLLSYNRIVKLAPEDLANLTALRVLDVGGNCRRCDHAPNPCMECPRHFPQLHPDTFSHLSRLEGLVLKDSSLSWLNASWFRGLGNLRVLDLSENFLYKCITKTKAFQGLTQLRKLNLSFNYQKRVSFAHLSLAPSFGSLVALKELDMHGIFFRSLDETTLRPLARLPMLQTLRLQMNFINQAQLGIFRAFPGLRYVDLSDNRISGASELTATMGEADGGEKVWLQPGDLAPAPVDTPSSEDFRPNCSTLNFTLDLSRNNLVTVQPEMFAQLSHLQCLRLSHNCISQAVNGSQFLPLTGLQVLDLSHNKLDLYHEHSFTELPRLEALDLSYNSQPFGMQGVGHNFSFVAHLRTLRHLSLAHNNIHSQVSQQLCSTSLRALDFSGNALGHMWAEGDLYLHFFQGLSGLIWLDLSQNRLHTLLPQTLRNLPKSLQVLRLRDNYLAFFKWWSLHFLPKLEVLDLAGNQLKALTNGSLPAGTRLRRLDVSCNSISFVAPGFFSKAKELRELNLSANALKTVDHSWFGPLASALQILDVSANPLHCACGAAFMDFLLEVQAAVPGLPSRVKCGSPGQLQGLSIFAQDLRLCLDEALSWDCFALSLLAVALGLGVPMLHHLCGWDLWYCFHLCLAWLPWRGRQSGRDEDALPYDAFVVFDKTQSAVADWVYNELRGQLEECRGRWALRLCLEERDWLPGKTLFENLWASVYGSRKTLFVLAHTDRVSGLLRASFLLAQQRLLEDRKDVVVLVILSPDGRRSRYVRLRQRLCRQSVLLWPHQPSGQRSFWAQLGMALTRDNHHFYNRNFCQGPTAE

Row | SMILES | inhibition
1 | CC(=O)N(C1=C(Cl)C(=O)c2ccccc2C1=O)c1ccc(C(=O)O)cc1 | -8.51%
2 | O=C1c2cccc3c([N+](=O)[O-])ccc(c23)C(=O)N1CC1CCCO1 (stereo not given) | 56.9% (active)
3 | CCN(CC)CCCC(C)n1c2nc(=O)[nH]c(=O)c-2nc2cc(Cl)ccc21 (stereo not given) | 22.6% (active)
4 | O=[N+]([O-])c1ccc(N/N=C/c2ccccc2)cc1 | 21.1% (active)
5 | COc1ccc(OC)c(N=Cc2c(O)[nH]c3ccccc23)c1 | 41.1% (active)
6 | O=C(CSc1ncn[nH]1)Nc1nc2c(F)c(F)c(F)cc2s1 | -0.11%
7 | O=c1[nH]c2ccccc2n1C1CCN(CCOc2ccccc2)CC1 | -9.37%
8 | CN1CCN(c2ccncc2S(=O)(=O)N2CCCC2)CC1 | 3.95%
9 | CCOc1cc(/C=N/NC(=O)c2c(C)nc3ccc(Cl)cn23)ccc1O | -2.46%
10 | COc1ccccc1/C=C/C(=O)OCC(=O)NC1CCCCCC1 | 22.6% (active)
11 | COCCCn1c(C(=O)NC2CCCCC2)cc2c(=O)n3cccc(C)c3nc21 | -12.6%
12 | C[C@H]1CN([C@@H](C)CO)C(=O)CCCn2nncc2CO[C@@H]1CN(C)Cc1ccc(Oc2ccccc2)cc1 | 0.54%
13 | COc1ccccc1CSc1ncc(-c2ccc([N+](=O)[O-])cc2)[nH]1 | 21.5% (active)
14 | O=C(NCCCNCc1ccccc1)c1ccc(/C=N/O)nc1 | -3.77%
15 | O=C(COC(=O)c1cncc(Br)c1)Nc1ccc(S(=O)(=O)N2CCOCC2)cc1 | -5.67%
16 | COc1ccc(CN2C(=O)C(CC(=O)NCCN3CCOCC3)CC(C(=O)N(C(C)C)C(C)C)=C2C)cc1 (stereo not given) | -13.7%
17 | CC(=O)COc1ccc2c(-c3ccccc3)cc(=O)oc2c1 | 3.27%
18 | C[n+]1ccc(C(=O)NCc2ccccc2)cc1 | -10.2%
19 | C=CCN1CCN(c2ccncc2S(=O)(=O)N2CCN(C)CC2)CC1 | 9.55%
20 | CN(Cc1ccccc1)C(=O)CCC1CCN(C(=O)c2ccco2)CC1 | 0.05%
21 | COc1ccc(/C=C2\SC(=S)N(CCC(=O)N3CCOCC3)C2=O)cc1OC | -12.7%
22 | CCCc1cc(=O)oc2c(C)c(OCC(=O)Nc3ccccn3)ccc12 | 6.85%
23 | O=[N+]([O-])c1ccc(C(S(=O)(=O)Cc2ccccc2)S(=O)(=O)Cc2ccccc2)cc1 | 2.65%

Row | SMILES | inhibition
24 | Cc1ccccc1OCCOc1ccc([N+](=O)[O-])cc1/C=N/n1cnnc1 | -3.95%
25 | Cc1cc2oc3ccc(NCCC4CCCN4C)cc3c(=O)c2cc1C (stereo not given) | 24.9% (active)
26 | CC(=O)c1ccccc1NC(=O)COC(=O)C1COc2ccccc2O1 (stereo not given) | 2.77%
27 | OCCNc1nc(Nc2ccc(Cl)c(Cl)c2)nc2ccccc12 | -0.91%
28 | O=C(CNC(=O)c1ccc(-c2ccccc2)cc1)OCc1ccc(Cl)cc1 | -3.72%
29 | CC1CC(C)CN(S(=O)(=O)c2cccc(C(=O)N3C(=O)c4cccc(N)c4C3=O)c2)C1 (stereo not given) | -15.2%
30 | COc1ccc(N)cc1NC(=O)CN1CCOCC1 | 3.79%
31 | COc1ccccc1NC(=O)C(CC(=O)O)Cc1cc(C)cc(C)c1 (stereo not given) | 1.3%
32 | COc1ccccc1C1CCN(c2ccc([N+](=O)[O-])cn2)CC1 | -2.92%
33 | C[C@H](CO)N1C[C@H](C)[C@@H](CN(C)C(=O)C2CCCCC2)OCc2cnnn2CCCC1=O | 1.13%
34 | COc1cc(C=NC2CCCCC2)ccc1O | -10.8%
35 | COc1ccc(NS(=O)(=O)c2ccc(NC(=S)NC(=O)/C=C/c3ccc(C)cc3)cc2)nn1 | 4.17%
36 | O=C(COC(=O)c1c2c(nc3ccccc13)/C(=C\c1cccs1)CCC2)Nc1ccccc1Cl | 22% (active)
37 | C[C@@H]1CN([C@@H](C)CO)C(=O)CCCn2nncc2CO[C@H]1CN(C)Cc1ccc(C(F)(F)F)cc1 | -8.49%
38 | O=C(CCN1CCN(C/C=C/c2ccccc2)CC1)Nc1ccccc1Cl | 2.63%
39 | Cc1cc([N+](=O)[O-])ccc1NCc1cccc([N+](=O)[O-])c1 | -1.82%
40 | CC1(C)CN(Cc2cccnc2)C(=O)[C@H]1CC(=O)Nc1ccc(Br)cc1 | -3.44%
41 | CCCCCCN1C[C@H](O)[C@@H](n2cc(C3CC3)nn2)C[C@@H]1c1ccc(Cl)cc1 | 2.49%
42 | C#CCN(C[C@H]1[C@H](OC(=O)NC2CCCC2)[C@H](OC(=O)NC2CCCC2)C[C@H]2C(=O)N(c3ccccc3)C(=O)[C@@H]12)S(=O)(=O)c1ccc(C)cc1 | -5.56%
43 | COc1cc(/C=C(\C#N)c2nc3c(s2)CC(C)CC3)ccc1O (stereo not given) | 21.5% (active)
44 | S=C(NN=Cc1ccccn1)Nc1ccccn1 | 10.2%
45 | Cc1cccc2cc3c(N)c(C(=O)N4CCCc5ccccc54)sc3nc12 | 32.5% (active)
46 | Fc1ccc(N2N=C(c3cccs3)CC2c2ccco2)c(F)c1 (stereo not given) | 1.6%

Row | SMILES | inhibition
47 | CCOc1cccc(=O)c2c(C)n(CC3CCCO3)c(C)c12 (stereo not given) | 1.31%
48 | C[C@@H]1CN([C@@H](C)CO)S(=O)(=O)c2ccc(-c3ccc(C(=O)N(C)C)cc3)cc2O[C@@H]1CN(C)Cc1ccccc1C(=O)O | -6.78%
49 | CCOc1ccc(/C=C(/C#N)c2nnc(N3CCOCC3)n2-c2ccccc2)cc1OC | 3.43%
50 | NC(=O)c1ccc(NC(=O)COC(=O)c2c3c(nc4ccccc24)/C(=C\c2ccc4c(c2)OCO4)CCC3)cc1 | 8.83%
51 | COc1cccc2sc3cc(NCC[C@@H]4CCCN4C)ccc3c(=O)c12 | 0.85%
52 | N#CCCN(C(=O)Nc1ccc(Cl)c(Cl)c1)C1CCCCC1 | 8.97%
53 | CCN(CC)C(=O)C(C)N1c2cccc3cccc(c23)S1(=O)=O (stereo not given) | 4.23%
54 | CCN(CC(=O)Nc1ccc(NC(C)=O)cc1)C(=O)C1CC(=O)N(c2ccc3c(c2)OCCO3)C1 (stereo not given) | -3.12%
55 | Cc1ccc(C(=O)OCC(=O)NC2CCCCCCC2)cc1C | -1.15%
56 | CN1OC[C@@H]2CN(S(=O)(=O)c3cccc(C(F)(F)F)c3)[C@H](c3ccc(-c4cc5ccccc5o4)cc3)C[C@@H]21 | -0.31%
57 | O=C(CSc1ccc(Cl)cc1)NC1CC1 | -15.8%
58 | C[C@H]1Cn2cnc(C(=O)N[C@H](C)c3ccccc3)c2C(=O)N1 | -9.33%
59 | C[C@@H]1CN([C@@H](C)CO)C(=O)c2c(c3ccccc3n2C)-c2ccccc2CO[C@H]1CN(C)C(=O)C1CC1 | -4%
60 | O=C(COC(=O)c1c2c(nc3ccccc13)CCCC2)c1ccc(Br)s1 | -5.16%
61 | COc1ccc(-c2cnc(SCCNC(=O)c3ccc4c(c3)OCO4)[nH]2)cc1 | -7.86%
62 | NC(=O)C1(Nc2ccccc2Cl)CCCC1 | -10.1%
63 | COc1ccc(/C=C/C(=O)OCC(=O)NC2CCCCCC2)cc1OC | -1.25%
64 | NS(=O)(=O)c1ccc(CNC(=O)c2cc(S(=O)(=O)N3CCOCC3)ccc2N2CCCC2)cc1 | -5.7%
65 | NS(=O)(=O)c1ccc(NC(=O)COC(=O)c2ccco2)cc1 | -0.62%
66 | CCCCCCNC(=O)O[C@]12C[C@@H](C(=O)OC)[C@@H](C(=O)OC)C[C@@]1(O)CN(S(=O)(=O)c1ccc(C)cc1)C2 | -7.21%
67 | O=C(COC(=O)/C=C/c1ccc(Cl)cc1)NC1CCS(=O)(=O)C1 (stereo not given) | -13.5%
68 | CCN1C(=O)[C@H]2[C@@H](c3ccc(C(F)(F)F)cc3)N[C@]3(CCCN(Cc4ccc(Br)cc4)C3=O)[C@H]2C1=O | 5.46%
69 | CNC(=O)C1CN(C(=O)c2cccc(S(=O)(=O)N3CCc4ccccc43)c2)c2ccccc2O1 (stereo not given) | 2.33%

Row | SMILES | inhibition
70 | CCCCCCN1C[C@@H](O)[C@H](n2cc(COC(=O)c3ccccc3)nn2)C[C@@H]1c1ccc(Cl)cc1 | -2.39%
71 | C[C@H]1CN([C@@H](C)CO)S(=O)(=O)c2ccc(Br)cc2O[C@H]1CN(C)C(=O)c1cnccn1 | 5.72%
72 | COc1ccc(C2CC(c3cccs3)=NN2c2nc(C)c(C(C)=O)s2)cc1OC (stereo not given) | -3.47%
73 | O=C1CCC(C(=O)OCC(=O)Nc2ccc(OC(F)F)cc2)=NN1 | -4.91%
74 | NC(=O)CSc1nnc(-c2cccc(S(=O)(=O)N3CCOCC3)c2)o1 | 10.4%
75 | O=C(C[C@H]1C[C@H]2c3cc(NS(=O)(=O)c4ccc(F)cc4)ccc3O[C@H]2[C@H](CO)O1)NCc1cc(F)ccc1F | -5.81%
76 | COC(=O)Cc1cc(=O)oc2c(C)c(O)ccc12 | 21.6% (active)
77 | C#Cc1cc(N2CCN(C(=O)c3ccoc3)CC2)n2nc(-c3cccc(Cl)c3)cc2n1 | 5.91%
78 | O=C(O)C1CCCN1c1nc(Cl)ccc1[N+](=O)[O-] (stereo not given) | -12.8%
79 | CN=c1scc(-c2cc(OC)ccc2OC)n1/N=C/c1c(C)[nH]c2ccccc12 | 6.42%
80 | O=C1NC(=O)C2C1C(c1ccc([N+](=O)[O-])cc1)=NN2Cc1ccccc1 (stereo not given) | 27.8% (active)
81 | COc1ccccc1N1N=C(c2cccs2)CC1c1ccccc1 (stereo not given) | 38.6% (active)
82 | CCN(Cc1ccncc1)C(=S)Nc1ccccc1C | 3.02%
83 | CC(C)N=C1CCCC1C(=S)SSC(=S)C1CCCC1=NC(C)C (stereo not given) | 6.42%
84 | Oc1ccc2ccc3cccc[n+]3c2c1 | 30.4% (active)
85 | Nc1ccccc1-c1nc2ccncc2[nH]1 | 5.69%
86 | Cc1ccc(S(=O)(=O)N2CCCCC2)cc1NC(=O)CCNC(=O)c1ccccc1Cl | -7.91%
87 | Cc1sc2ncnc(SCC(=O)NC3CCS(=O)(=O)C3)c2c1C (stereo not given) | -4.28%
88 | COc1ccc(CCNC(=O)CN(c2ccccc2)S(=O)(=O)c2ccccc2)cc1 | 0.66%
89 | C[C@@H]1CN([C@@H](C)CO)C(=O)c2cc(Br)cnc2O[C@@H]1CN(C)C(=O)C1CCCCC1 | 4.79%
90 | Cc1cccc(COc2ccccc2/C=N/Nc2ccc([N+](=O)[O-])cc2)c1 | 21.7% (active)
